# Experimental data reported in PubChem BioAssay (NCATS).
# Inconclusive results are not listed. Entries that show only a call come without a potency. Activity calls are given as the source filed them. The call rests on the fitted dose curve; in most records, active means well fitted cell-killing curve with a large enough effect; inconclusive means small, poorly fitted or top-dose-only effect, or effect the other way; inactive means flat fitted curve, though single readings scatter.
# Tested on: CASKI
# Assay: Primary qHTS to identify gynecologic anti-cancer compounds using libraries of approved drugs and bioactive compounds (AID 1345084); further: nearly all actives have a fitted effect of over 55% in size
# Conditions: Gynecologic cancer cell panel viability, ATPlite luminescence, 48 h; series mostly up to 57.5 µM
# Method in brief: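 Luminescence from the ATPlite ATP-monitoring reagent indicates viable cell number; lower signal means cytotoxicity. Cells received compound 16 h after seeding and were exposed for 48 h across five concentrations.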
# Potency means the concentration at half of the fitted maximal effect.
row,SMILES,Potency
1,O=[N+]([O-])c1ccc(-[n+]2nc(-c3ccccc3)nn2-c2ccc(I)cc2)cc1,inactive
2,C=C(C)C(=O)OC1[C@@H]2C(=C)C(=O)O[C@@H]2C[C@@H](C)[C@@H]2C=CC(=O)[C@@]12C (some centres undefined),inactive
3,CCC(C)n1cc(C)c2c(C(=O)NCc3c(C)cc(C)[nH]c3=O)cc(-c3ccc(N4CCNCC4)nc3)cc21 (centres undefined),inactive
4,CC(C)[C@@H](C)/C=C/[C@@H](C)[C@H]1CC[C@H]2C3=CC=C4C[C@@H](O)CC[C@]4(C)C3=CC[C@]12C,inactive
5,Cn1c(NC[C@@H](N)Cc2ccccc2)nc(-c2ccncc2)c(-c2ccc3ccccc3c2)c1=O,inactive
6,Nc1ncnc2c1ncn2[C@@H]1O[C@H](CO)C[C@H]1O,inactive
7,COc1ccc(C(=O)N(CCC(C)C)Cc2nc(C)c(C)n2Cc2ccccc2C)c(OC)c1,inactive
8,O=C(Nc1ccc(F)cc1)N1CCc2ccccc2C1c1ccc(C(F)(F)F)cc1 (centres undefined),inactive
9,Cc1ccc(C(=O)N2CCN(c3ccc([N+](=O)[O-])cc3)CC2)cc1Cl,inactive
10,CN(C)C(=O)c1cc2cnc(Nc3ccc(N4CCNCC4)cn3)nc2n1C1CCCC1,inactive
11,C=C1/C(=C/C=C2\CCC[C@]3(C)[C@@H]([C@H](C)/C=C/C(=O)C4CC4)CC[C@@H]23)C[C@@H](O)C[C@@H]1O,inactive
12,CC(C)(C)c1ccc(-c2nc3ccccc3[nH]2)cc1,1.12 µM (active)
13,COc1cc(O)c(C(=O)CCc2ccc(O)cc2)c(O[C@@H]2O[C@H](CO)[C@@H](O)[C@H](O)[C@H]2O)c1,inactive
14,CN1CCN(C(=O)c2ccc(Nc3nccc(-c4cccs4)n3)cc2Cl)CC1,inactive
